Bioassay records (PubChem)
APP 5UTR inh = APP translation inhibition; SH-SY5Y APP 5'UTR-luciferase reporter, luminescence; inhibition, % at 2 µM; 190,000 tested, 0.82% active; AID 1285;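 active means inhibition above a set limit, derived from the sample mean plus 3 SD, cut at about 45% in these data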
APP 5'UTR act = APP 5'UTR luciferase reporter activation | AID 1276 | 190,000 tested, 1% active | SH-SY5Y APP 5'UTR luciferase reporter, luminescence; zero percent = DMSO vehicle wells | activation, % at 2 µM;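 active means activation above a set limit, based on mean plus 3 SD of controls, cut at about 140% in these data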
Wee1 degr inh = human Wee1 degradation inhibition, primary screen. 220,000 tested, 1.2% active. AID 1321. reporter increase, % at 5 µM. P30291. HeLa Luc-Wee1K328M stability, luciferase luminescence; 100% = proteasome inhibitor MG132 effect;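 active means activation above the mean of all tested compounds plus 3 SD, set per screening run, cut at about 8.8% in these data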;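 further: cells exposed to compound for 20 h before luminescence read; 0% = DMSO alone and 100% = MG132 at 30 µM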
Target sequence (P30291 whole entry K328M): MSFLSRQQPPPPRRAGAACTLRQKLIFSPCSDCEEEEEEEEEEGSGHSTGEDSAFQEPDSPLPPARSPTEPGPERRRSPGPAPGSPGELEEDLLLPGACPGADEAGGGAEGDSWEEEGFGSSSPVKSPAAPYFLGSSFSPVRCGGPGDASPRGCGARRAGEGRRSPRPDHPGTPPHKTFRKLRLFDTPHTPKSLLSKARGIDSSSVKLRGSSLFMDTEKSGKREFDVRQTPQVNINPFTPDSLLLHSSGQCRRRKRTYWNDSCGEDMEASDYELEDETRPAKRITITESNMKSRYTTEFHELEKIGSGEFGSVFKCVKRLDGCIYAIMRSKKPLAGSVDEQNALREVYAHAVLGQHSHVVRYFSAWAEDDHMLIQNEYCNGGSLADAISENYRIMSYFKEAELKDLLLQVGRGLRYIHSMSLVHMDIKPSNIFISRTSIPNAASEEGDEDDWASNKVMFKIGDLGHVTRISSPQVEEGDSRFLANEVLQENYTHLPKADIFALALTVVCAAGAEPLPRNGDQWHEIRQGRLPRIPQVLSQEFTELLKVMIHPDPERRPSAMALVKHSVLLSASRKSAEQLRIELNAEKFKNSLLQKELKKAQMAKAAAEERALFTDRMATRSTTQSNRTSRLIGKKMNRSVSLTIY
Hsp70 act = transcriptional activators of Hsp70; 200,000 tested, 0.04% active; HeLa Hsp70 promoter luciferase reporter, luminescence; scaled: vehicle 0, proteasome-inhibitor control 100%; AID 1203; activation, % at 10 µM;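 active means activation above the mean across all tested compounds plus 3 SD, cutoff set per campaign, cut at about 5.5% in these data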;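 further: 100% = MG132 at 30 µM as the positive control and 0% = DMSO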
STAT1 activator = activators of IFN-gamma induced STAT1 signaling. 200,000 tested, 2.6% active. NIH 3T3 STAT1-luciferase reporter, luminescence; 100% = IFN-gamma alone, no compound. activation (% of control), % at 5.5 µM;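 active means activation above the screen-wide mean activation plus 3 SD, cut at about 130% in these data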;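 further: raw ratio to IFN-gamma control signal so 100% means no change and 0% no light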
NF-kB expr up = compounds increasing NF-kB expression in human neuronal cells. NF-kB reporter expression; active compounds read high. fold change at 12.5 µM. 190,000 tested, 1.6% active. AID 1239; in the data active means fold change above about 3.3
* = called active by the depositor; . = no result given; ! = repeats disagree. Only some compounds are listed: those with a hit (about 4.8% of all), similar ones and a draw of the others.

SMILES	APP 5UTR inh	APP 5'UTR act	Wee1 degr inh	Hsp70 act	STAT1 activator	NF-kB expr up
CC(C)Oc1cccc(C(=O)Nc2ccc(CN3CCOCC3)cc2)c1	-11	11	1	0	102	1.1
C/C(=C\C(=O)c1ccncc1)Nc1ccccc1O	-8	8	2	0	98	6*
Cc1ccc(-n2c(C)cc3c2CCCC3=O)cc1	7	-7	-2	0	100	1
CC(=O)Nc1cccc(-c2csc(Nc3ccccn3)n2)c1	-184	184*	0	0	143*	5.4*
COc1ccc(C(=O)c2ccc(Cl)c([N+](=O)[O-])c2)cc1	95*	-95	0	0	96	3.6*
COc1ccc(-c2csc(N3N=C(C)C(C)C3=O)n2)cc1 (centres undefined)	-41	41	0	0	132*	2.2
CC(C1CC1)N(Cc1ccccc1)C(=S)Nc1cccc(C(F)(F)F)c1 (centres undefined)	-2	2	2	0	89	0.92
O=c1c2c3c(sc2ncn1/N=C/c1ccncc1)CCCC3	-6	6	2	0	116	1.5
Cc1cc(C(=O)CN2C(=O)c3cccc(N)c3C2=O)c(C)n1Cc1cccs1	.	.	5	0	147*	2.8
CCC(C(=O)NC1CCCC1)N(Cc1ccc2c(c1)OCO2)C(=O)c1snc(C(N)=O)c1N (centres undefined)	-3	3	0	0	96	0.58
O=C(CSc1ccccc1)N1CCN(c2ccccc2)CC1	-31	31	0	0	109	1.2
O=C(c1cccc(Br)c1)N1CCN(C(=O)c2cccc(Br)c2)CC1	-15	15	1	0	96	1
COC(=O)c1ccc(COC(=O)CCc2nc(-c3ccccc3)c(-c3ccccc3)o2)cc1	-16	16	-2	0	97	0.8
Cc1ccccc1NC(=O)/C=C/c1cccs1	-60	60	1	0	129*	.
Nc1ccccc1NC(=O)c1ccccc1	-44	44	0	2	104	3.9*
COc1ccc(C2N=C(N)N=C(N)N2c2ccccc2OC)cc1OC (centres undefined)	1	-1	4	0	93	1.4
CCN(CC)S(=O)(=O)c1ccc(NC(=O)COC(=O)c2ccc(Br)o2)cc1	-11	11	1	0	106	1.1
CCNc1c([N+](=O)[O-])c(=O)oc2ccccc12	4	-4	-2	0	98	1.1
N#CC(C#N)=C1C=CC=CN1/C(=C\c1ccco1)C(=O)c1ccc(Br)cc1	93*	-93	-1	0	109	0.27
CC(C)(CCl)C(=O)Nc1ccc(C(F)(F)F)cc1	-23	23	-3	0	98	1.2
O=C(Nc1nsc(-c2ccccc2)n1)c1ccc(F)cc1	-90	90	6	0	129*	1.6
Cc1ccc2cc(C#N)c(NCCNC(=S)NCCCN(C)C)nc2c1C	11	-11	1	0	95	0.77
Cc1ccc(S(=O)(=O)NN2C(=O)c3ccccc3NC2(C)C)cc1	-4	4	-2	0	103	0.89
CC1(C)Oc2ccc(NC(=O)C3COc4ccccc4O3)cc2O1 (centres undefined)	-168	168*	2	0	120	4.9*
COCn1c(COc2ccc3ccccc3c2)nc2ccccc21	-96	96	-1	0	138*	3.9*
SMILES	APP 5UTR inh	APP 5'UTR act	Wee1 degr inh	Hsp70 act	STAT1 activator	NF-kB expr up
COc1ccc(/C=N/NC(=O)CCn2cnc(-c3ccccc3)c2-c2ccccc2)cc1	89*	-89	5	0	101	2
COCCNc1ncnc2c1cnn2-c1ccc(Cl)cc1	-197	197*	6	0	156*	7.4*
O=C(NC1CCCCC1)c1cc2nc3c(c(C(F)(F)F)n2n1)CCCC3	-50	50	5	0	130*	2.4
O=c1[nH]c(CN2CCN(c3ccc(O)cc3)CC2)nc2scc(-c3ccc(Cl)cc3)c12	62*	-61	3	0	94	0.8
C/C(CC(=O)Nc1cccc2c1CCCC2)=N\NC=O	-8	8	0	0	97	0.98
CCC(C)C(=O)N1CCc2cc(-c3csc(N)n3)ccc21 (centres undefined)	-86	86	1	0	132*	2
CC1CN(C(=O)C2CCCN2S(=O)(=O)c2ccc(Cl)cc2)CC(C)O1 (centres undefined)	6	-6	1	0	88	1.2
Nc1ccc(-c2nc3ccc(N)cc3o2)cc1	-16	16	2	0	125	2.4
c1ccc(-n2ncc3c(NCCN4CCOCC4)ncnc32)cc1	-30	30	2	0	133*	1.8
CCOc1ccc(-c2nnc(-c3ccncc3)o2)cc1	-61	61	-1	0	133*	2.7
CCN(CC)C(=O)Oc1ccc2c(=O)c(-c3ccccc3)coc2c1	-44	44	6	0	124	4.6*
Cc1cc(F)ccc1NC(=O)C1CCCO1 (centres undefined)	6	-6	-2	0	109	0.95
COc1ccc(N2CCN(CC(O)COc3ccc([N+](=O)[O-])cc3)CC2)cc1 (centres undefined)	6	-6	-3	0	111	1.1
Cc1nc(-c2ccc(Cl)cc2)sc1C(=O)O	-46	46	2	0	138*	2.2
Clc1ccc(OCc2cn3cccnc3n2)c2ncccc12	-18	18	11*	0	124	1.3
Cc1ccc(-c2nc3ccsc3c(=O)o2)cc1	-5	5	4	0	129*	2.9
O=C(CC(c1ccccc1)c1cc(Br)ccc1O)NCc1ccco1 (centres undefined)	1	-1	0	0	95	0.58
O=C1CCCC2=C1C(c1ccc3c(c1)OCO3)c1c([nH]n(-c3ccccc3)c1=O)N2 (centres undefined)	-7	7	-3	0	102	1.2
Cc1cc(/C=N/NC(=O)c2cccs2)c(C)n1-c1cnccn1	-39	39	2	0	147*	2.8
COc1ccc2c(c1)CCc1c(C(=O)NC3CCCCC3)noc1-2	-145	145*	3	0	129*	2.6
CC(C)Nc1ncnc2c1cnn2-c1ccc(Cl)cc1	-155	155*	3	0	93	1.1
COc1cc(/C=c2\sc3n(c2=O)CCCN=3)ccc1O	-15	15	-1	0	96	1.8
O=C(Nc1nc(-c2ccccn2)cs1)c1ccc(S(=O)(=O)N2CCCCC2)cc1	.	.	2	.	.	.
COc1ccccc1N1CCN(c2nc(C)nc3c2oc2ccccc23)CC1	93*	-93	0	0	106	2
CC(C)n1c(-c2ccc(C(C)(C)C)cc2)n[nH]c1=S	-8	8	2	0	88	0.75
CCOc1cc(CNc2ccc3c(c2)OCCO3)cc(Br)c1OC	94*	-94	1	0	94	2.7
